# Bioassay records as filed in PubChem.
# Many of the other results were omitted from the sample, so hits are more common in it than they were.
# VCAM1 pot = enhances TNF alpha induced VCAM1 expression in HUVEC. HUVEC TNFa-stimulated VCAM-1 immunofluorescence, high-content imaging; scaled per plate to unstimulated/TNFa-only wells. activation, % at 2 µM. actives 0.19% (n = 93,000);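 active = activation above the screen mean plus 3 SD, with well images confirming the hit on visual review, cut at about 28% in these data, passing the limit was not always enough; inconclusive = activation above that limit but images do not confirm it; inactive = activation not above that limit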;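 note: signal is the number of cytoplasmic VCAM-1 stained grains per positive cell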
# VCAM1 pot conf = potentiators of TNFa-induced VCAM1 expression, confirmation, imaging, HUVEC, triplicate retest; activation, % at 2 µM; shares compounds with VCAM1 pot; HUVEC TNFa-stimulated VCAM-1 immunofluorescence imaging; 230 tested, under 10 active;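 active = activation above 30% in triplicate retests at 2 µM, then confirmed by visual review of the well images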
# A number is an active result; - = inactive; ? = inconclusive.
SMILES,VCAM1 pot,others
O=C(CC(c1ccccc1)c1ccccc1)NCC1CCCO1 (stereo not drawn),-,
Cc1nc(Nc2ccccc2)[nH]c(=O)c1CCC(C)C,?,VCAM1 pot conf=-
CC(C)[C@H](NC(=O)Nc1ccccc1F)C(=O)O,-,
O=C(COC(=O)c1cccnc1Nc1cccc(C(F)(F)F)c1)NCc1ccc2c(c1)OCO2,28,VCAM1 pot conf=-
Cn1c(/C=N/n2cnnc2)nc2ccccc21,?,VCAM1 pot conf=-
CCOc1cc(C(=O)Nc2ccc(N3CCN(S(C)(=O)=O)CC3)cc2)cc(OCC)c1OCC,-,
OCCN=C(c1ccccc1)C12CN3CN(CN(C3)C1)C2,-,
Cc1ccnc(SCCn2c(N3CCN(Cc4ccccc4)CC3)nc3c2c(=O)[nH]c(=O)n3C)n1,-,
O=C1OC2CCC1(c1ccccc1)C2 (stereo not drawn),-,
Cn1cc(SCC(=O)N2CCCc3ccccc32)c2ccccc21,-,
CN(C)CCCN1C(=O)C(=O)/C(=C(/O)c2ccc3c(c2)OCO3)C1c1ccccn1 (stereo not drawn),-,
COc1ccc(C(=O)/C(C)=N/O)cc1OC,-,
CSC1=NCCN1C(=O)COc1ccc2ccccc2c1,30,VCAM1 pot conf=-
O=C(CN1CCCCCC1)Nc1ccc(Br)cc1,34,VCAM1 pot conf=-
CCCN1C(=O)SC(CC(=O)Nc2ccc(C)cc2)C1=O (stereo not drawn),-,
Cc1c(N2C(=O)/C(=C\c3cccc4ccccc34)SC2=S)c(=O)n(-c2ccccc2)n1C,-,
COc1ccc(OCC(=O)N2CC3(C)CC2CC(C)(C)C3)cc1 (stereo not drawn),-,
CC(C)NC(=O)c1ccccc1NC(=O)CCc1ccccc1,-,
C=CCNc1sc(C(=O)C2CC2)c(N)c1C#N,30,VCAM1 pot conf=-
Cc1cc(C(=O)CSc2nnc(Cc3ccccc3)o2)c(C)n1Cc1ccc2c(c1)OCO2,54,VCAM1 pot conf=-
Cc1ccc(Oc2ncccc2/C=N/OCc2ccc(Cl)c(Cl)c2)cc1,-,
Cc1ccc(OCCSc2nnc(-c3cccs3)n2C)cc1,-,
COc1ccc(N(CC(=O)N2CCc3ccccc32)S(=O)(=O)c2c(C)noc2C)cc1,-,
O=C(CN1C(=O)C2CC=CCC2C1=O)NCC1COc2ccccc2O1 (stereo not drawn),-,
O=C(COC(=O)Cc1cccc(C(F)(F)F)c1)NCC1CCCO1 (stereo not drawn),-,
SMILES,VCAM1 pot,others
COc1cccc(N/C=C(\C#N)c2ccc(OCCCF)cc2)c1,-,
CN(CC(=O)NCc1ccncc1)S(=O)(=O)c1ccc(F)cc1,-,
c1nc(N2CCOCC2)c2sc3nc(N4CCOCC4)c4c(c3c2n1)CCCC4,-,
Cn1c(/N=C/c2c[nH]c3ccccc23)nc2ccccc21,-,
Cc1cc(C)c2c(n1)sc1c(N3CCN(CCO)CC3)ncnc12,?,VCAM1 pot conf=-
CC(C)(C)NS(=O)(=O)c1ccc(NC(=O)C(Sc2ccccc2)c2ccccc2)cc1 (stereo not drawn),-,
CC(=O)c1c(N2CCC(C(N)=O)CC2)nc(=S)n(-c2ccccc2)c1C,-,
O=c1cc(-c2ccccc2)nc2nc(CCc3ccccc3)[nH]n12,48,VCAM1 pot conf=-
CCC(C)(CC(=O)N(C)CCC#N)c1ccccc1 (stereo not drawn),-,
COc1cccc(/C=C/C(=C2\C(=O)N(c3ccccc3)N=C2C)c2ccc(Br)cc2)c1OC,-,
C/C(=N\Nc1nc2c(s1)CCCC2)c1ccccc1,-,
c1ccc2cc(OCc3nc4ccccc4[nH]3)ccc2c1,66,VCAM1 pot conf=-
CCC(CC)C(=O)c1c[nH]c(C(=O)NCC2CCCO2)c1 (stereo not drawn),-,
O=C(CN1C(=O)c2ccccc2S1(=O)=O)Nc1ccc(S(=O)(=O)N2CCCCCC2)cc1,-,
COc1ccc(S(=O)(=O)Nc2nc3n(n2)C(c2ccc(Cl)cc2)CC(=O)N3)cc1 (stereo not drawn),-,
Cc1cc(C)cc(C(=O)N2CCC(C(N)=O)CC2)c1,-,
COc1ccc(CN2CCCCC2C(=O)Nc2ccc(OC)c(OCC(C)C)c2)cc1OC (stereo not drawn),-,
COc1cc(CN2CCC(C(=O)NC3CCCC3)CC2)ccc1O,-,
CC1N(O)C(C)(C)C(c2ccccc2)=[N+]1[O-] (stereo not drawn),-,
CCCn1c(NC(=O)C2COc3ccccc3O2)nc2ccccc21 (stereo not drawn),-,
O=C(COC(=O)c1cnccn1)Nc1ccc2c(c1)OCO2,-,
CCCSc1nnc(C(C)C)n1N,-,
O=C(Cn1cnc2ccccc2c1=O)N1CCN(Cc2ccccc2)CC1,-,
CCOC(=O)/C(=C\c1ccccc1)C(=O)c1cc(C(C)=O)c(Nc2ccccc2)s1,68,VCAM1 pot conf=-
Cc1noc(C)c1S(=O)(=O)N1CCCC(C(=O)N2CCc3ccccc3C2)C1 (stereo not drawn),-,
SMILES,VCAM1 pot,others
Nc1ccc(Oc2ccc3nc(-c4ccccc4)c(-c4ccc([N+](=O)[O-])cc4)nc3c2)cc1,-,
CCOC(=O)Cn1nc(C)n(-c2ccc(C(C)C)cc2)c1=O,-,
CN1CCN(c2ncccc2S(=O)(=O)N2CCCCC2)CC1,-,
CC(=O)NC1=NN(C(C)=O)C(c2cccs2)S1 (stereo not drawn),-,
O=C(CCn1nnc(-c2cccs2)n1)N1CCc2ccccc2C1,36,VCAM1 pot conf=-
CCCn1c(=N)n(CCOCCOCCn2c(=N)n(CCC)c3ccccc32)c2ccccc21,-,
O=C(Nc1ccc(N2CCOCC2)c(Cl)c1)c1cccnc1,56,VCAM1 pot conf=-
CC(NC(=O)c1ccco1)C(c1cccs1)N1CCOCC1 (stereo not drawn),-,
CCOC(=O)C1=NN(c2ccccc2C)C2=NC(C)=C(C(=O)OC)C(c3cccs3)N12 (stereo not drawn),-,
CCOC(=O)c1cnn(-c2nc3c(C)cccc3s2)c1C,-,
CC1CCCC(NC(=O)COC(=O)c2ccc3ccccc3n2)C1C (stereo not drawn),-,
Fc1cccc(-c2nn[nH]n2)c1,30.8,VCAM1 pot conf=-
COC(=O)C1=C(C)N(C2CCCC2)C(=O)C1(NC(C)=O)C(F)(F)F (stereo not drawn),-,
CCCCNC(=O)CN(c1cccc(Br)c1)S(C)(=O)=O,-,
CN(C)S(=O)(=O)N(CC(=O)Nc1cccc(F)c1)c1ccccc1,-,
O=C(Oc1cccnc1)c1cc(S(=O)(=O)N2CCCCC2)ccc1Cl,-,
CC(Oc1ccc(Cl)cc1Cl)C(=O)Nc1ccc2oc(-c3ccncc3)nc2c1 (stereo not drawn),-,
Cc1ccc(C(=O)C(OC(=O)COc2ccccc2C)c2ccccc2)cc1 (stereo not drawn),-,
Cc1cc(=O)cc(C)n1-c1ccccc1N1CCOCC1,-,
O=CN(Cc1ccco1)C1(C(=O)NC2CCCCC2)CCCCC1,37,VCAM1 pot conf=-
O=C(CCc1ccccc1)Nc1ccc(N2CCOCC2)c(Cl)c1,-,
COc1cccc2c(=O)n(CC(=O)Nc3ccccc3F)ccc12,-,
Cc1ccc(NC(=O)CN(C)CC(=O)Nc2c(C)cccc2C)c(Br)c1,-,
NC(=O)c1oc2ccccc2c1NC(=O)CN1CCCCC1,-,
CC(C(=O)NCC1CCCO1)N(C(=O)c1snc(C(N)=O)c1N)c1ccccc1 (stereo not drawn),40,VCAM1 pot conf=-
SMILES,VCAM1 pot,others
N#Cc1cnn(-c2ccccc2)c1N,-,
COCCSc1nnc(NC(=O)CSCc2ccccc2)s1,-,
Cc1ccc(S(=O)(=O)N(C)CC(=O)NC2CC(C)(C)NC(C)(C)C2)cc1,-,
O=C(NCc1ccco1)c1cc2c(s1)CCCCC2,-,
COc1cccc(CNC(=O)C2CCCN(c3nn4c(=O)cc(C)nc4s3)C2)c1OC (stereo not drawn),-,
CCc1cccc(CC)c1NC(=O)C1SC(=Nc2ccccc2C)C(c2nc3ccccc3s2)=C1N (stereo not drawn),-,
